Data from PubChem BioAssay AID602430 (NMMLSC, 2012).
This is one part of the list.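 How the source made its calls: active means repeat-averaged ratio response below 75% of DMSO, the collection mean minus 3 SD; inactive means the rest.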

Each molecule was assayed against ATP-binding cassette sub-family B member 6 (Homo sapiens) (UniProt Q9NP58) (assay: blockers of ABCB6-driven porphyrin uptake – K562-ABCB6 cells, flow cytometry, cherry pick 1, confirmation (AID 602430;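 further: median porphyrin fluorescence at 575 nm with 488 nm excitation from mitochondria; lower ratio means less porphyrin signal so ABCB6 inhibition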)). Details: K562-ABCB6 porphyrin accumulation, 1 h, at 10 µM, active compounds read low.
Chain of ATP-binding cassette sub-family B member 6 (Homo sapiens) (Q9NP58 whole entry, looked up): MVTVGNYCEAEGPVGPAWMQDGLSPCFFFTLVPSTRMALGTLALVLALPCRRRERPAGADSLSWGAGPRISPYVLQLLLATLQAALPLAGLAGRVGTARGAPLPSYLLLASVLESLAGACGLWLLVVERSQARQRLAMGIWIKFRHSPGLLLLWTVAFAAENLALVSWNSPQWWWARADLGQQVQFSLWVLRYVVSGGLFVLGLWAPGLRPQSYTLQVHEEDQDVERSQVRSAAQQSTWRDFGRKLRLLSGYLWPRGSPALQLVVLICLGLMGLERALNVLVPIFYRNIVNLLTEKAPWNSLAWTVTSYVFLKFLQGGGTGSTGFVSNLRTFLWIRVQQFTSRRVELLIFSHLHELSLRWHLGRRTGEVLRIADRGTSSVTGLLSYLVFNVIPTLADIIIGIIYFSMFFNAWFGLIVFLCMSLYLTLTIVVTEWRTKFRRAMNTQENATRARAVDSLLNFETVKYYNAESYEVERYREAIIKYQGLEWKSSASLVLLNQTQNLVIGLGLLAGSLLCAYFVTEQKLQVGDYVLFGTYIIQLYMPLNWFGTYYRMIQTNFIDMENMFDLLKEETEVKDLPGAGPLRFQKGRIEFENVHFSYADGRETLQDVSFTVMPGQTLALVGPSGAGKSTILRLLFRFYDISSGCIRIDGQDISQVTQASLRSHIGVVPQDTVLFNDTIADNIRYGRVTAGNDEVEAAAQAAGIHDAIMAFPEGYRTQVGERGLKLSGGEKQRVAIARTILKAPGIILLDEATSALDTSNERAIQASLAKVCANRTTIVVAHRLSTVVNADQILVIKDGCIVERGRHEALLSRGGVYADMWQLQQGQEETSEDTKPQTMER

Ratio response (% of DMSO), inactive:
Cc1ccccc1OCC(=O)Nc1nnc(S(=O)(=O)N2CCCC2)s1 101%, COc1ccccc1C(=O)C(O)c1ccccc1OC (stereo not drawn) 102%, Cc1ccc(Cl)cc1N1CCN(C(=O)c2cccc3c(=O)c(C)c(-c4ccccc4)oc23)CC1 102%, O=C(Nn1cnc2ccccc2c1=O)c1ccc(F)cc1Cl 93%, CC(C)C(=O)NCC(c1cccs1)S(=O)(=O)c1ccc(F)cc1 (stereo not drawn) 100%, CC(C(=O)Nc1ccc(F)c(F)c1F)N1CCCCCC1 (stereo not drawn) 101%, COC(=O)CNC(=O)c1cc(-c2ccncc2)nc2ccccc12 101%, Cc1cccc(CS(=O)(=O)c2ncc(Cl)c(C(=O)Nc3ccc(F)cc3)n2)c1 89%, COc1cc2[nH]c(=S)n(Cc3ccc(F)cc3)c(=O)c2cc1OC 100%, Cc1cccc(N2CCN(C(=O)CCS(=O)(=O)c3ccc4c(c3)NC(=O)C(C)S4)CC2)c1C (stereo not drawn) 96%, Cc1ccc2nc3c(cc(C(=O)NCCc4ccccc4)c(=N)n3CC3CCCO3)c(=O)n2c1 (stereo not drawn) 102%, CC1(C(=O)NS(=O)(=O)c2cccc(F)c2)CCN1C(=O)Cc1cc(F)ccc1F (stereo not drawn) 97%, Cc1nn(-c2ccccc2)c(C)c1C(=O)OCC(=O)NC(=O)NC1CCCCC1 97%, COc1ccc(CCNS(=O)(=O)c2ccc(F)cc2)cc1OC 101%, Cc1ccccc1NC(=O)C(C)OC(=O)CCC(=O)N(CC(C)C)c1c(N)n(CC(C)C)c(=O)[nH]c1=O (stereo not drawn) 101%, CCn1c(COc2ccccc2)nnc1SCC(=O)Nc1ccc2c(c1)OCCO2 97%, O=C1CCCC2=C1C(c1cccs1)n1nc(SCc3ccccc3)nc1N2 (stereo not drawn) 102%, CCS(=O)(=O)N1CCC(N2CCN(c3ccccc3)CC2)CC1 103%
